# Screening results as filed in PubChem BioAssay.
# RAD54 branch – inhibitors of human RAD54 branch migration. RAD54 Holliday junction branch migration, FAM/BHQ fluorescence. AID 602329. Q92698. 360,000 tested, 0.14% active. inhibition, % at 10.4 µM;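 active = mean normalized replicate activity at least 40 and at least half of replicates scoring 40 or more; inconclusive = only one of the two criteria met; inactive = mean below 40 and under half of replicates reaching 40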;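 also: 0% = median of neutral control wells and 100% = median of positive control wells; inhibitors cause a drop in the FAM fluorescence signal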
# INS-1E GSIS act – primary screen for activators of insulin secretion dependent on glucose, INS-1E cells, GLuc reporter luminescence | INS-1E GLuc reporter insulin secretion, 2-3 h | 370,000 tested, 0.61% active | activation, % at 16.6 µM;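 active = lowest replicate activation of at least 40%, so every replicate reaches that level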;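 also: 0% = median of neutral control wells and 100% = median of IBMX positive control wells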
# DENV2 CPE rescue – inhibitors of DENV2 cytopathic effect; 350,000 tested, 1.7% active; CPE inhibition, % at 9.99 µM; AID 651640; DENV2-infected cells, cytopathic effect rescue, plate reader; in the data active = CPE inhibition above about 20%, passing the limit was not always enough; inconclusive = no clear call, values can overlap the other calls; tested in BHK-21 cells;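 also: 0% = median of neutral control wells and 100% = median of positive control wells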
# dFosB activator – mouse delta FosB homodimer activation; purified delta FosB, TAMRA-CDK5 oligo fluorescence polarization; percent of positive-control signal above neutral wells; 340,000 tested, 0.99% active; P13346; activation, % at 25 µM;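 active = mean activation above about 17%, with every replicate also reaching it, limit read from the data, passing the limit was not always enough; inconclusive = only one of the two conditions met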
# RAD52 anneal inh – RAD52 (human) annealing inhibition; P43351; recombinant RAD52 DNA annealing, FRET fluorescence; inhibition, % at 18.7 µM; 360,000 tested, 0.46% active;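 active = every replicate showing at least 50% inhibition; inconclusive = mean inhibition at least 50% but not in every replicate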
# Target sequence (P43351 whole entry, looked up): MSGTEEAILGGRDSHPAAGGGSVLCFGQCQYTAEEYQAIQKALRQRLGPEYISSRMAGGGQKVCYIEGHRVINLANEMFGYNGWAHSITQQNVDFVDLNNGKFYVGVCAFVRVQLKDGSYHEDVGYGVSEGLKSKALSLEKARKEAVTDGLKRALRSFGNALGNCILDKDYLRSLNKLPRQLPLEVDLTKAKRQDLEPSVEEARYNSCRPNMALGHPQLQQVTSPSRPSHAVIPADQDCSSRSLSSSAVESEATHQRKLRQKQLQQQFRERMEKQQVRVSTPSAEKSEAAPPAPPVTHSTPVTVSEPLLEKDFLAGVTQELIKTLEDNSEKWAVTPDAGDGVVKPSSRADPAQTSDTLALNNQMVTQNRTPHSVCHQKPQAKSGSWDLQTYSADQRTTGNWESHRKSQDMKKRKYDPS
# MLL AF4-AF9 inh – MLL-AF4/AF9 protein interaction inhibition; AID 651704; 350,000 tested, 0.47% active; AlphaScreen, biotin-AF4 peptide binding to FLAG-AF9; inhibition, % at 10 µM;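 active = every replicate reaching a set inhibition limit, whatever the replicate mean, cut at about 25% in these data; inconclusive = mean inhibition reaches that limit but some replicates miss it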;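 also: 0% = plate neutral control median and 100% = total signal loss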
# Alpha interfer – counter-screen: AlphaScreen signal interference. AC50, µM (doses to about 12 µM), without a hit: at the top dose activity change, negative = inhibition. 530 tested, 45% active. shares compounds with MLL AF4-AF9 inh. signal luminescence; cut-off not given, nearly all actives have AC50 up to about 14 µM
# * marks the source's active call; other numbers are inactive results; ? = inconclusive; / = no result given. Most compounds without a hit are left out; they make up all but 3.1% or so of the library.
SMILES,RAD54 branch,INS-1E GSIS act,DENV2 CPE rescue,dFosB activator,RAD52 anneal inh,MLL AF4-AF9 inh,Alpha interfer
CCN1CC(=O)N2[C@H](C1)[C@H](c1ccc(Br)cc1)[C@@H]2CO,/,9.9,10.5,/,-6.7,2.9,/
CC1=C/C(=C(\c2cc(C)c(O)c(Br)c2)c2ccccc2S(=O)(=O)O)C=C(Br)C1=O,7.5,-24.3,-6.9,-0.7,-2.7,52.4*,8.9µM*
COc1ccccc1NC(c1cccnc1)c1ccc2cccnc2c1O (stereo not drawn),2.4,/,5.2,-0.4,-6.4,47.5*,-25.1%
CN(C)C(=O)C[C@@H]1CC[C@@H]2[C@@H](COc3ccc(NC(=O)NCc4ccccc4)cc3C(=O)N2C)O1,2.4,-4.6,2.3,/,-4.4,-7.0,/
COc1ccc(OC)c(C2=NOC(C(=O)Nc3c(C)n(C)n(-c4ccccc4)c3=O)C2)c1 (stereo not drawn),7.1,2.9,81.0*,-6.9,0.1,-7.6,4.6%
Cc1ccc2nc(-c3ccccn3)c(NC3CCCC3)n2c1,6.4,-3.4,1.3,-10.4,3.4,32.1*,-20.8%
O=C(N[C@@H]1C=C[C@@H](CC(=O)N2CCCCC2)O[C@@H]1CO)c1ccccn1,-1.7,16.7,-0.3,/,-1.2,-0.3,/
CC(C)C[C@@H](C(=O)NC1CCN(Cc2ccccc2)CC1)N1C(=O)N2CCc3c([nH]c4ccccc34)[C@@]2(C)C1=O,-0.6,-31.9,-9.1,7.7,-7.5,37.5*,-2.4%
C[C@H](c1ccccc1)N1C[C@@H](COCc2ccccc2)Oc2cccc(Oc3ccccc3)c2S1(=O)=O,/,13.4,-0.2,/,5.0,-0.9,/
Cc1ccnc(NC(c2cccnc2)c2ccc3cccnc3c2O)c1 (stereo not drawn),/,0.9,-2.8,-8.2,1.5,82.0*,1.49µM*
CCCCCc1cc(=O)oc2c(C(CCN3CCCC3)c3ccc(N(C)C)cc3)c(OC)cc(OC)c12 (stereo not drawn),-9.5,2.2,-18.7,-2.9,48.9,56.7*,6.99µM*
Cc1ccc(C(=O)c2sc3c(c2N)c(=O)[nH]c(=O)n3CCc2ccccc2)cc1,/,24.6,/,-11.9,/,/,/
CN(C)C(=O)C[C@H]1C[C@H]2c3cc(NC(=O)C4CCOCC4)ccc3O[C@H]2[C@@H](CO)O1,0.2,8.9,2.9,/,-3.3,-2.1,/
CCOC(=O)/C(C#N)=C/c1c(N2CCN(Cc3ccc4c(c3)OCO4)CC2)nc2c(C)cccn2c1=O,-1.8,-7.9,1.2,-6.0,-28.2,38.9*,-7.3%
C[C@@H]1NC(=O)N[C@@H]1CCCCCC(=O)O,13.8,/,?,3.5,-9.7,89.5*,1.12µM*
CO[C@@H]1CN(C)C(=O)c2ccc(NS(=O)(=O)CC(F)(F)F)cc2OC[C@H](C)N(Cc2cccnc2)C[C@H]1C,-10.4,-7.9,-4.1,/,1.8,-1.3,/
CNC[C@@H]1Oc2c(NS(=O)(=O)c3cn(C)cn3)cccc2C(=O)N([C@@H](C)CO)C[C@@H]1C,-3.5,20.3,-1.6,/,-12.9,-6.9,/
Cc1ccnc(NC(c2ccsc2)c2ccc3ccc(C)nc3c2O)c1 (stereo not drawn),8.3,-19.4,8.7,4.5,-15.2,55.1*,-12.7%
COc1ccc(-n2cc(CNCCc3cnc[nH]3)c(-c3cccc(F)c3)n2)cc1,/,-9.8,-2.0,2.8,-26.7,29.7*,-19.4%
C[C@H]1CN(C)C(=O)c2cc(N(C)C)ccc2O[C@@H]1CN(C)C(=O)OC(C)(C)C,/,-5.2,/,/,/,/,/
Cc1ccccc1-c1ccc([C@H]2[C@H]3CN(C(=O)NC4CCCC4)CCCCN3[C@H]2CO)cc1,5.9,-23.5,?,/,-4.3,1.6,/
CCN(CC)c1ccc(CNc2ccc3c(c2)ncn3C(C)(C)C)cc1,3.8,-37.3,0.1,-9.8,-51.3,41.1*,8.99µM*
CC(C)C#Cc1cnc2c(c1)C(=O)N([C@@H](C)CO)C[C@H](C)[C@@H](CN(C)C(=O)CN1CCOCC1)O2,2.6,16.6,4.2,/,-8.1,-3.8,/
COc1cccc(NC(=O)CN(C)C(=O)CCSc2ccc(C)cc2)c1,0.8,-56.1,-7.0,-11.6,-0.9,3.2,/
O=C(N/N=C/c1c(O)ccc2ccccc12)c1ccc[n+](CCO)c1,/,-13.9,11.9,1.2,39.6,82.0*,0.608µM*
SMILES,RAD54 branch,INS-1E GSIS act,DENV2 CPE rescue,dFosB activator,RAD52 anneal inh,MLL AF4-AF9 inh,Alpha interfer
O=C(NC1CCC1)[C@H]1[C@H](CO)[C@H]2Cn3c(ccc(-c4ccc(F)cc4)c3=O)[C@@H]1N2Cc1cocn1,/,-0.4,2.6,/,-15.1,-5.7,/
CN(C)CCNc1nc2sc3c(c2c(=O)n1CCc1ccccc1)CCCCC3,9.1,/,-2.9,-13.6,23.9,31.3*,-7.5%
COc1ccc(-c2ccc3c(c2)O[C@@H](CN(C)C)[C@H](C)CN([C@@H](C)CO)S3(=O)=O)cc1,7.2,3.6,-3.7,/,14.1,4.1,/
CC1Cc2ccccc2N1C(=O)c1ccc(N2CCCC2)c([N+](=O)[O-])c1 (stereo not drawn),-1.2,14.7,1.0,-0.7,1.3,23.2,-20.9%
Cc1ccc2ccc(C(Nc3cccc(C(F)(F)F)c3)c3cccnc3)c(O)c2n1 (stereo not drawn),-3.3,9.9,/,-1.7,-6.7,33.1*,-17.4%
Clc1ccc(NNc2ccnc3cc(Cl)ccc23)cc1,-0.7,/,/,1.0,/,/,/
COc1ccc(CN2CC3(C2)CN(Cc2ccc4c(c2)OCO4)[C@H](CO)c2[nH]c4cc(OC)ccc4c23)cc1,/,-9.0,-25.4,/,/,35.7*,-28.2%
CCS(=O)(=O)Nc1ccc2c(c1)C(=O)N(C)[C@@H]1CC[C@H](CC(=O)OC)O[C@@H]1CO2,2.9,8.4,5.2,/,5.9,-4.6,/
C#CCOCCOCCOCCNc1nc(N2CCN(C(=O)[C@H]([C@@H](C)CC)n3cc(CCCN=C(N)N)nn3)CC2)nc(N2CCN(C(=O)[C@H](CCCCN)n3cc(CCCC)nn3)CC2)n1,-3.5,/,-10.1,2.9,-53.7,28.5*,-11.2%
COc1ccc(CN2CCC(N(CCc3ccccc3)Cc3ccccc3)CC2)c(OC)c1,7.0,122.3,13.4,10.3,46.0,30.1*,-21.5%
C[C@@H]1CN([C@H](C)CO)S(=O)(=O)c2ccc(-c3ccc(F)cc3)cc2O[C@@H]1CN(C)CC1CC1,-0.4,12.4,13.3,/,36.4,6.0,/
Cn1cc(C(=O)N/N=C/c2c(O)ccc3ccccc23)ccc1=O,/,4.5,-4.8,10.2,-13.5,23.6,-11.0%
CN(C)c1ccc(/C=C2/C[N+](C)(C)C/C(=C/c3ccc(N(C)C)cc3)C2=O)cc1,/,3.7,0.3,22.2*,-124.8,56.3*,5.83µM*
Nc1ccc(N)c(C(=O)O)c1,2.5,/,/,-25.0,/,26.7*,-8.0%
